Data on four compounds can be found in PubChem BioAssay (EPA / NIEHS).

A short description of experiment [1]: UKN5_HCS_SBAD2_neurite_outgrowth: University of Konstanz (UKN) Leist Lab Neurite Outgrowth Assay in human iPSC-derived immature Dorsal Root Ganglia Neurons (UKN5) (AID 2284070). The conditions noted are these: actives raise or lower the signal. The method in brief: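 Neurite outgrowth is quantified as calcein-AM-labelled neurite area in human iPSC-derived peripheral neurons treated for 24 h, starting 1 h after plating in medium with CHIR99021 (1.5 uM), SU5402 (5 uM) and DAPT (5 uM).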

Experiment [2] in a line: UKN2_HCS_IMR90_neural_migration: University of Konstanz (UKN) Leist Lab Neural Crest Cell Migration Assay in human induced IMR90 Pluripotent Stem Cells (UKN2) (AID 2284204). The note with it: actives raise or lower the signal. The method in brief: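 Using a 96-well stopper format with PLO/laminin/fibronectin coating, neural crest cells from iPSC migrate in cytokine-supplemented N2-S medium; after 24 h, chemicals are applied for a further 24 h, then cells are imaged after dye staining.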

Experiment [3] can be described thus: UKN4_HCS_LUHMES_cell_viability: Viability Assessment in the University of Konstanz (UKN) Leist Lab Neurite Outgrowth Assay in human LUHMES cells (UKN4) (AID 2284232). The method in brief: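 Measured in replated, 2-day-differentiated LUHMES cells treated 24 h; stained 30 min with H-33342 and calcein-AM before high-content imaging.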
Experiment [4] is described as follows: UKN2_HCS_IMR90_cell_viability: Viability Assessment in the University of Konstanz (UKN) Leist Lab Neural Crest Cell Migration Assay in human induced IMR90 Pluripotent Stem Cells (UKN2) (AID 2284233).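 Also: viability of neural crest cells differentiated from IMR90 iPSC measured by calcein-AM fluorescence imaging; cells exposed to compound for 24 h after a 24 h migration phase.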 The method in brief:
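cMINC format, iPSC-derived neural crest (IMR90); 24 h migration (EGF/FGF, N2-S), then 24 h toxicant. Calcein-AM/H-33342 stain 30 min; fluorescence intensity by HCS; DMSO-normalised, bidirectional fitting.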

Experiment [5] in a line: IUF_NPC1b_proliferation_BrdU_72hr: Leibniz Research Institute for Environmental Medicine (IUF) 72-hour Neural Progenitor Cell Bromodeoxyuridine (BrdU) Proliferation Assay (NPC1b) (AID 2284207). The method in brief: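 Neural progenitor spheres of human fetal origin are treated for three days; BrdU added for the last 16 h is quantified by luminescence ELISA, with DMSO as baseline and EGF/FGF omission as positive control.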

Experiment [6] can be described thus: IUF_NPC1a_proliferation_area_72hr: Leibniz Research Institute for Environmental Medicine (IUF) 72-hour Neural Progenitor Cell Proliferation Area Assay (NPC1a) (AID 2284208). The method in brief:
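Single 0.25–0.35 mm human fetal neural progenitor spheres in proliferation medium with EGF and FGF, exposed 72 h from plating without renewal at 37C, pH 7.2-7.6. Sphere area growth measured by automated phase-contrast imaging, relative to DMSO.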

The nature of experiment [7]: IUF_NPC2c_oligodendrocyte_migration_120hr: Leibniz Research Institute for Environmental Medicine (IUF) 120-hour Neural Progenitor Cell Migration Assay for Oligodendrocyte Migration (NPC2c) (AID 2284297).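 Also: O4-positive oligodendrocyte migration distance divided by radial glia migration distance.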 The method in brief:
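Human fetal neural progenitor spheres (0.3 mm) are plated on poly-D-lysine/laminin in N2 differentiation medium and exposed for 120 h, with half-medium renewal at day 3. Oligodendrocyte (O4+) migration distance comes from ICC imaging, normalised to radial glia migration.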

Experiment [8] can be described thus: IUF_NPC2a_radial_glia_migration_120hr: Leibniz Research Institute for Environmental Medicine (IUF) 120-hour Neural Progenitor Cell Migration Assay for Radial Glia Migration (NPC2a) (AID 2284298). The method in brief: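 Human fetal-cortex neural progenitor spheres (0.3 mm) plated on poly-D-lysine/laminin in N2 differentiation medium, exposed 120 h at 37C with half-medium renewal at day 3. Radial glia migration distance (um) measured from Hoechst-stained nuclei images; DMSO baseline.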

Experiment [9] is described as follows: IUF_NPC2a_radial_glia_migration_72hr: Leibniz Research Institute for Environmental Medicine (IUF) 72-hour Neural Progenitor Cell Migration Assay for Radial Glia Migration (NPC2a) (AID 2284299). The method in brief: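 Spheres of human primary neural progenitors migrate on poly-D-lysine/laminin under compound exposure at 37C, 5% CO2. The 72 h radial glia migration distance comes from brightfield images, measured manually.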

Experiment [10] can be described thus: IUF_NPC2b_neuronal_migration_120hr: Leibniz Research Institute for Environmental Medicine (IUF) 120-hour Neural Progenitor Cell Migration Assay for Neuron Migration (NPC2b) (AID 2284300). The method in brief: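 0.3 mm hNPC spheres on poly-D-lysine/laminin in N2 differentiation medium exposed 120 h, half-medium refresh day 3; 7 concentrations, DMSO max 0.1%. Neuron (TUBB3) distance from sphere core by ICC imaging, normalised to radial glia migration.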

A short description of experiment [11]: IUF_NPC3_neuronal_differentiation_120hr: Leibniz Research Institute for Environmental Medicine (IUF) 120-hour Neuronal Differentiation Assay (NPC3) (AID 2284301). The method in brief: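 Neuronal differentiation of primary human neural progenitors measured by high-content imaging: percent TUBB3+ of Hoechst+ nuclei within migrated area at 120 h, seven-point serial dilution plus solvent control, gain or loss relative to DMSO.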

The nature of experiment [12]: IUF_NPC4_neurite_length_120hr: Leibniz Research Institute for Environmental Medicine (IUF) 120-hour Neuronal Morphology Assay for Neurite Length (NPC4) (AID 2284302). The method in brief:
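Neurons from differentiating human fetal neural progenitor spheres are scored for average neurite length after five days of compound exposure. Fitting uses DMSO as negative control.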

Experiment [13] is described as follows: IUF_NPC5_oligodendrocyte_differentiation_120hr: Leibniz Research Institute for Environmental Medicine (IUF) 120-hour Oligodendrocyte Differentiation Assay (NPC5) (AID 2284304; active = hit-call score of the fitted dose curve at least 0.9, where 1 is the maximum;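 also: primary human fetal neural progenitor spheres plated to migrate and differentiate; share of O4-positive cells among Hoechst nuclei found by CNN image analysis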). The method in brief:
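Human fetal neural progenitor spheres (0.3 mm) plated on poly-D-lysine/laminin in N2 differentiation medium and exposed for 120 h at 7 concentrations, with half-medium renewal at day 3. O4-positive cells identified by CNN, expressed as percent of Hoechst nuclei.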

A short description of experiment [14]: IUF_NPC4_neurite_area_120hr: Leibniz Research Institute for Environmental Medicine (IUF) 120-hour Neuronal Morphology Assay for Neurite Area (NPC4) (AID 2284305; active = hit-call score of the fitted dose curve at least 0.9, where 1 is the maximum). The method in brief:
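Endpoint at 120 h: automated imaging of TUBB3/Hoechst-stained differentiating human neural progenitor spheres, neurite area per neuron from skeletonization. DMSO solvent control, not above 0.1%, set the baseline; medium was half-replaced on day 3.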

Experiment [15] can be described thus: IUF_NPC2-5_cytotoxicity_72hr: Cytotoxicity Assessment at 72 hours in the Leibniz Research Institute for Environmental Medicine (IUF) Neural Progenitor Cell Migration and Differentiation Assay for Cytotoxicity (NPC2-5) (AID 2284306; active = hit-call score of the fitted dose curve at least 0.9, where 1 is the maximum;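 also: LDH release into supernatant measured by resorufin fluorescence marking membrane damage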). The method in brief:
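Primary human neural progenitor spheres migrate and differentiate on laminin. Compound is present from the start of differentiation, with DMSO kept at or below 0.1%. At 72 h, supernatant LDH is quantified fluorometrically, with values fitted in the positive direction.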

Experiment [16] is described as follows: IUF_NPC2-5_cytotoxicity_120hr: Cytotoxicity Assessment at 120 hours in the Leibniz Research Institute for Environmental Medicine (IUF) Neural Progenitor Cell Migration and Differentiation Assay (NPC2-5) (AID 2284307; active = hit-call score of the fitted dose curve at least 0.9, where 1 is the maximum). The method in brief: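 Human fetal (GW 16-19) neural progenitor spheres (0.3 mm) plated on poly-D-lysine/laminin in N2 differentiation medium, exposed 120 h with half-medium renewal at day 3; 7 concentrations plus solvent control, DMSO ≤0.1%. LDH release in supernatant read by resorufin fluorescence.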

A short description of experiment [17]: IUF_NPC2-5_cell_number_120hr: Cell Number Assessment at 120 hours in the Leibniz Research Institute for Environmental Medicine (IUF) Neural Progenitor Cell Migration and Differentiation Assay (NPC2-5) (AID 2284308).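 Also: count of Hoechst-stained nuclei in migration zone around plated human neural progenitor spheres.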 The method in brief: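 Human fetal neural progenitor spheres (0.3 mm) plated on poly-D-lysine/laminin in N2 differentiation medium, exposed five days across 7 concentrations with half-medium refresh at day 3. Hoechst-positive nuclei counted in migration area at 120 h, relative to DMSO.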

Experiment [18] in a line: IUF_NPC2-5_viability_120hr: Viability Assessment at 120 hours in the Leibniz Research Institute for Environmental Medicine (IUF) Neural Progenitor Cell Migration and Differentiation Assay (NPC2-5) (AID 2284312). The method in brief: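 Human fetal (GW 16-19) neural progenitor spheres of 0.3 mm were plated on poly-D-lysine/laminin in N2 differentiation medium and exposed from day 0 for 120 h, with half-medium refresh at day 3. Viability was read as alamar blue resazurin-to-resorufin fluorescence against DMSO.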

A short description of experiment [19]: IUF_NPC1_cytotoxicity_72hr: Cytotoxicity Assessment at 72 hours in the Leibniz Research Institute for Environmental Medicine (IUF) Neural Progenitor Cell Proliferation Assay (NPC1) (AID 2284332; active = hit-call score of the fitted dose curve at least 0.9, where 1 is the maximum;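 also: rising LDH signal means more cytotoxicity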). The method in brief: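 Readout is fluorescence from LDH-dependent resazurin conversion, sampled from culture medium after compound contact lasting 72 h. Each well holds one 0.25-0.35 mm human progenitor sphere kept at 37C, 5% CO2 with EGF and FGF.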

A short description of experiment [20]: Tanguay_ZF_120hpf_MUSC: Oregon State University Tanguay Lab 120 Hour Post-fertilization zebrafish Assay for Muscle Malformation (AID 2284401). The method in brief: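 Scored as a binary brightfield endpoint at 120 hpf, fitted versus DMSO. Single dechorionated wild-type (Tropical 5D) zebrafish embryos per well, statically exposed at 28C from 6 hpf onward with final DMSO 0.64%.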

Results filed as inconclusive are left out. Calls of active or inactive are those of the source. The calls were made as follows, unless noted: active = hit-call score of the fitted dose curve at least 0.9, where 1 is the maximum; inactive = score below 0.9.

What is called AC50 is the midpoint of the concentration-response curve, whichever way the signal moves. With `O=[As](O)(O)O`, the half-maximal activity concentration (AC50) in experiment [1] was 1.4 µM (active); in experiment [3], 71.4 µM (active); in experiment [4] it was 104 µM (active). Besides, the compound was called inactive in experiment [2].
In the case of `CC(C)CC(C)c1sccc1NC(=O)c1cn(C)nc1C(F)(F)F` (stereo not given), the call in experiment [1], in experiment [5], in experiment [6], in [3], in [7] and in experiment [9] was inactive. In addition, the compound was classed as inactive in [10], in [11], in experiment [12], in experiment [14], in experiment [15] and in experiment [16]. For the same compound, the compound was called inactive in [17], in experiment [18] and in [19]. Also, the AC50 in [2] was 65.6 µM (active); in [4], 77.1 µM (active); in experiment [8] it was 10 µM (active); in experiment [13] it was 5.68 µM (active).
`O=C(O)C(F)(F)C(F)(F)C(F)(F)C(F)(F)C(=O)O`: the result in experiment [20] was inactive.
Still for that read-out and setting: next, `O=C(O)C(F)(F)C(F)(F)C(F)(F)C(F)(F)C(F)(F)C(F)(F)C(F)(F)C(F)(F)C(F)(F)C(F)F`: “inactive”.
